Screening results from PubChem BioAssay.
This excerpt belongs to a sample that is enriched for hits.
HePTP inhibitor = inhibitors of human HePTP phosphatase, primary screen, biochemical, absorbance, leukemia target. recombinant HePTP phosphatase activity, OD absorbance. actives 0.64% (n = 110,000). AID 521, 2006. inhibition, % at 20 µM; in the data active = inhibition above about 50%;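 note: plate controls were vehicle for no effect and reference inhibitor for full effect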
PLAP act = PLAP enzyme activators, biochemical, luminescence, HTS; purified PLAP enzyme, luminescent substrate read-out; active compounds read high; activation fold at 20 µM; actives 1.2% (n = 96,000); in the data active = activation fold above about 2
D1 mod = D1 CRE-luciferase signal change, two-sided – cell-based, HEK293 D1, dopamine EC30, D1 allosteric modulator project, primary screen; AID 641, 2007; dopamine EC30 potentiation; actives deviate in either direction; B-score at 10 µM; D(1A) dopamine receptor (Homo sapiens), P21728; actives 5.9% (n = 58,000);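 active = luminescence count or its row- and column-corrected plate score outside the 99.7% band of the plate's sample wells, on either side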
Target sequence (P21728 whole entry, looked up): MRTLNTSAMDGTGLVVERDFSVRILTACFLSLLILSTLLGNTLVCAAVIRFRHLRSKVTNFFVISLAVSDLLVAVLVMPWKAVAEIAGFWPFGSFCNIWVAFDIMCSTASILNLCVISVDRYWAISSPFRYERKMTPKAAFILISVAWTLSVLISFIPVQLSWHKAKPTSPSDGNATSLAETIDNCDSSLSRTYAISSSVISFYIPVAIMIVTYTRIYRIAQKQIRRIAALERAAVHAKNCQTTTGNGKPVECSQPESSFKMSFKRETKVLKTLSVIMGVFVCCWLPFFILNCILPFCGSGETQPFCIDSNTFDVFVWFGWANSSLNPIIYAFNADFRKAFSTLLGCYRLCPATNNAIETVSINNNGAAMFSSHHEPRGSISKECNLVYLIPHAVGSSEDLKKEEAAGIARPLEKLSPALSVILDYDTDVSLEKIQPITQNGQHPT
TNAP act mid DEA = human TNAP enzyme activators, primary screen, biochemical, luminescent, intermediate phosphate acceptor level | Alkaline phosphatase, tissue-nonspecific isozyme (Homo sapiens), P05186 | purified TNAP, CDP-star luminescence, 100 mM DEA, 30 min; active compounds read high; scale: 0 levamisole-inhibited, 1 vehicle-only enzyme | activation factor at 20 µM | 64,000 tested, under 10 active;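 active = activation factor of at least 2 at 20 µM, relative to controls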
Candida biofilm = clotrimazole potentiators killing Candida biofilms, primary screen, with clotrimazole, Alamar Blue | C. albicans biofilm + clotrimazole | inhibition, % at 6 µM | actives 0.14% (n = 85,000) | AID 834, 2007;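 active = inhibition above 20%; inactive = inhibition below 20%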;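 note: preformed 24 hr biofilms exposed to compound for 48 hr; 0% = biofilm without compound and 100% = blank killed by clotrimazole plus chlorhexidine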
DAT uptake mod = changed hDAT dopamine uptake under cocaine IC80, either direction, primary screen, cocaine antagonist project, cell-based, LLC-PK1 hDAT, [14C]-dopamine uptake, MLSMR; Sodium-dependent dopamine transporter (Homo sapiens), Q01959; actives 1.3% (n = 110,000); AID 449768, 2010; B-score at 10 µM; LLC-PK1 hDAT cells, [14C]-dopamine uptake with cocaine IC80; actives deviate in either direction;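 active = Z score or B-score, a plate-position-corrected score, falls beyond the plate's 99.7% confidence bounds, in either direction; inactive = both scores lie inside the 99.7% bounds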;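 note: scored against the spread of the other compound wells on the same plate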
Starred values were filed as active, the others as inactive.

How did CCOc1ccc(NC(=O)c2cc3cc4ccc(OC)cc4nc3o2)cc1 do in these assays?
PLAP act: 0.9; Candida biofilm: 58*; DAT uptake mod: 0.0018

Results for CCCc1nnc(NC(=O)CSc2ncn[nH]2)s1 ?
HePTP inhibitor: 8; PLAP act: 2.7*; D1 mod: -0.045; TNAP act mid DEA: 0.9; Candida biofilm: 0; DAT uptake mod: -0.36

What do the screens show for `CC(CCc1ccccc1)NC(=O)C(Cc1ccccc1)NS(=O)(=O)c1cccs1` (stereo not drawn)?
PLAP act: 0.7; Candida biofilm: 33*; DAT uptake mod: -0.31

What do the screens show for `COc1cccc(C(=O)Nc2ccc3nc(N4CCN(c5ncccn5)CC4)cc(C)c3c2)c1OC`?
HePTP inhibitor: 2; D1 mod: 1.4; TNAP act mid DEA: 0.9; DAT uptake mod: -6.9*

Results for COc1cc(C2C3C(=O)N(c4ccc(F)cc4)C(=O)C3ON2c2ccccc2)ccc1O (stereo not drawn) ?
HePTP inhibitor: 8; PLAP act: 1.1; D1 mod: -0.58; TNAP act mid DEA: 0.9; Candida biofilm: 0; DAT uptake mod: -6.9*

How did CCOC(=O)c1c(-c2ccco2)csc1N do in these assays?
HePTP inhibitor: -3; PLAP act: 1.3; D1 mod: 0.13; TNAP act mid DEA: 1; Candida biofilm: 7; DAT uptake mod: 2.1*

How did Cc1onc(-c2ccccc2)c1C(=O)NCCC(c1ccccc1)c1ccccc1 do in these assays?
HePTP inhibitor: -12

Results for Cn1nnnc1SCCNCc1ccc(Cl)cc1 ?
PLAP act: 1; Candida biofilm: -1; DAT uptake mod: -0.65

How did COCCN=C1Sc2nc3ccc(C)cc3cc2CN1Cc1ccco1 do in these assays?
PLAP act: 2*; DAT uptake mod: 3.2*

How did O=C1S/C(=C\c2cc3c(cc2Br)OCO3)C(=O)N1c1ccccc1 do in these assays?
HePTP inhibitor: -7

How did CCn1c(CCNC(=O)c2ccc(OC)c(OC)c2)nc2ccccc21 do in these assays?
HePTP inhibitor: 12; D1 mod: -4.9*; TNAP act mid DEA: 0.9; DAT uptake mod: 0.83

Results for COc1cccc(-n2ccnc2SCC(=O)Nc2cc(OC)ccc2OC)c1 ?
HePTP inhibitor: -5; PLAP act: 1; D1 mod: 0.44; TNAP act mid DEA: 1; Candida biofilm: 7; DAT uptake mod: 1.5*

What do the screens show for `CCCCCCCC(=O)NC(Nc1ccc(S(N)(=O)=O)cc1)C(Cl)(Cl)Cl` (stereo not drawn)?
PLAP act: 1.3; DAT uptake mod: -8.3*

How did CC1(C)OC(=O)C(=CNc2cccc(C(=O)O)c2)C(=O)O1 do in these assays?
HePTP inhibitor: 5; PLAP act: 1.1; D1 mod: -0.1; TNAP act mid DEA: 0.9; Candida biofilm: 3; DAT uptake mod: -7*

What do the screens show for `CN1C(=O)Cc2cc(S(=O)(=O)N3CCOCC3)ccc21`?
HePTP inhibitor: 7; PLAP act: 1.6; D1 mod: -0.1; TNAP act mid DEA: 0.9; Candida biofilm: 8; DAT uptake mod: -8.7*

Results for COc1ccc(OCC(=O)NNC(=O)c2ccccn2)cc1 ?
PLAP act: 2.5*

How did O=C(COc1ccc(C2CCCCC2)cc1)Nc1cc(C(=O)O)cc(C(=O)O)c1 do in these assays?
HePTP inhibitor: 2

How did CCN(CC)CCNC(=O)c1ccc2c(=O)n(CCc3ccccc3)c(=O)[nH]c2c1 do in these assays?
HePTP inhibitor: -5; PLAP act: 1.3; D1 mod: -3.1*; TNAP act mid DEA: 1; DAT uptake mod: 1.2

How did O=[N+]([O-])c1ccc(NC(=S)Nc2ccc(F)cc2)c(O)c1 do in these assays?
HePTP inhibitor: 2

How did COc1ccc(N(CC(=O)NC2CCCC2)C(=O)Cn2nnc(-c3ccc(F)cc3)n2)cc1OC do in these assays?
HePTP inhibitor: -4; PLAP act: 1; D1 mod: 0.0057; TNAP act mid DEA: 0.9; Candida biofilm: 4; DAT uptake mod: 0.12

Results for Cc1ccccc1-c1nc(CN2CCC(C(=O)NCc3cccs3)CC2)c(C)o1 ?
PLAP act: 2.6*; Candida biofilm: 12; DAT uptake mod: -0.95

What do the screens show for `CCc1cccc2c(C#N)cn(CCOc3ccccc3OC)c12`?
HePTP inhibitor: 4; PLAP act: 0.9; D1 mod: -0.79; TNAP act mid DEA: 0.9; Candida biofilm: 4; DAT uptake mod: -0.74

What do the screens show for `Clc1ccccc1N1CCN(c2ncnc3nc[nH]c23)CC1`?
HePTP inhibitor: 0; PLAP act: 1.5; TNAP act mid DEA: 0.9; Candida biofilm: -1

Results for CCn1c(=N)n(CCO)c2ccccc21 ?
HePTP inhibitor: 7; PLAP act: 0.8; D1 mod: -4.1*; TNAP act mid DEA: 0.9; Candida biofilm: 3; DAT uptake mod: -0.015

Results for c1ccc(-c2noc(-c3ccc4ccccc4c3)n2)nc1 ?
HePTP inhibitor: 0; PLAP act: 0.9; D1 mod: -4.4*; TNAP act mid DEA: 0.9; Candida biofilm: 1; DAT uptake mod: 0.26

What do the screens show for `O=C(NC(=S)NNC(=O)c1cccs1)c1ccco1`?
PLAP act: 2.2*

Results for Cc1ccc(CNC(=O)C(Cc2ccccc2)NS(=O)(=O)c2ccc3c(c2)CCC(=O)N3)cc1 (stereo not drawn) ?
PLAP act: 0.7; DAT uptake mod: 0.14

How did OC(CN1CCN(c2ccccc2)CC1)c1ccc2c(c1)CCN2 (stereo not drawn) do in these assays?
HePTP inhibitor: 8; PLAP act: 1.2; D1 mod: -3*; TNAP act mid DEA: 0.9; Candida biofilm: -1; DAT uptake mod: 0.026

What do the screens show for `Cc1ccc(Cl)cc1NC1=C/C(=N\S(=O)(=O)c2cccs2)c2ccccc2C1=O`?
PLAP act: 1.3; DAT uptake mod: -3.5*

What do the screens show for `CCOCCCNC(=O)CN(Cc1ccc(Cl)cc1)S(C)(=O)=O`?
HePTP inhibitor: 8; PLAP act: 0.9; D1 mod: 0.43; TNAP act mid DEA: 0.9; Candida biofilm: 3; DAT uptake mod: -0.085

How did O=C(C1CCCCC1)N1CCC(c2nc3c(nnn3Cc3ccccc3Cl)c(=O)[nH]2)CC1 do in these assays?
HePTP inhibitor: 2; D1 mod: 1.8; TNAP act mid DEA: 0.8; Candida biofilm: 6

What do the screens show for `COc1ccc(-c2ccc(C=C3C(=O)c4ccccc4C3=O)o2)c([N+](=O)[O-])c1`?
HePTP inhibitor: 9

Results for Cc1ccc(S(=O)(=O)NNc2ccccc2)cc1 ?
PLAP act: 0.8; DAT uptake mod: -1.6

How did COc1ccc(C(=O)Nc2cc(C)cc(C)c2)c(OC)c1 do in these assays?
HePTP inhibitor: 5

What do the screens show for `CCC(C)(C)NC(=O)C(c1ccco1)N(C(=O)CNC(=O)c1cccs1)c1cccnc1` (stereo not drawn)?
Candida biofilm: 2; DAT uptake mod: -8.2*

Results for Cc1cccc(N2C(=O)NC(=O)/C(=C/c3ccc(Br)o3)C2=O)c1 ?
HePTP inhibitor: 75*
